Source: PubChem BioAssay (NCATS)
Results filed as inconclusive are left out. Calls of active or inactive are those of the source. Unless noted, calls come from the whole dose curve; as a rule, active = well fitted curve in the direction sought with a large enough effect; inconclusive = small, poorly fitted or top-dose-only effect, or another doubt; inactive = no such curve, though single readings can be large; an effect the other way counts as inactive or inconclusive.

Legend:
[1] = qHTS for Inhibitors of Cell Surface uPA Generation: Validation Assay (AID 493164);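 note: RAW 264.7 macrophage cells exposed to compound for 18 h; 0% is about no effect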
How it was run: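 ATP-Lite luminescence read-out: ATP remains high when uPA activity-dependent LF translocation into the cytoplasm is blocked. RAW 264.7 cells, 18 h compound exposure at 37 C; 7-point titration, 2.45 nM to 38.3 uM final.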

[2] = molecular target: Galactokinase (Homo sapiens) (UniProt P51570); assay: qHTS Validation Assay for Inhibitors of Human Galactokinase (GALK) (AID 493189); note: 0% is about no effect
Sequence of Galactokinase (Homo sapiens) (P51570 whole entry, looked up): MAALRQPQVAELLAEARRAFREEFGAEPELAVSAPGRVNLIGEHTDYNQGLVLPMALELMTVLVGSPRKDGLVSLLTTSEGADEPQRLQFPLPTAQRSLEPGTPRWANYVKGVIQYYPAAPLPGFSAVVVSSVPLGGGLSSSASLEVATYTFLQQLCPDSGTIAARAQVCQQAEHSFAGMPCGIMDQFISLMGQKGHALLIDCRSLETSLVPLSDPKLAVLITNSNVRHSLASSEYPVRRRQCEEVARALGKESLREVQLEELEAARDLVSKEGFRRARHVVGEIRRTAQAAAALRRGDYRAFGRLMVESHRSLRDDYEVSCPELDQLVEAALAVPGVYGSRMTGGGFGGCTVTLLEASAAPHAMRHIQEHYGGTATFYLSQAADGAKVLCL
How it was run: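 Luminescence from leftover ATP (Kinase-Glo Plus, 10 min) served as read-out after a 1 h room-temperature reaction of 5 nM GALK, 100 uM galactose and 35 uM ATP at pH8.0.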

[3] = Validation screen for small molecules that induce DNA re-replication in SW480 colon adenocarcinoma cells (AID 504364); note: 0% is about no effect
How it was run: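 Image-based DNA content read-out: Hoechst stain 40 min, total nuclear fluorescence intensity (ex 405 nm, em 500-530 nm) after 48 h compound exposure of 250 SW480 cells/well at 37 C, 5% CO2, versus DMSO vehicle.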

[4] = molecular target: Peptidyl-prolyl cis-trans isomerase NIMA-interacting 1 (Homo sapiens) (UniProt Q13526); assay: qHTS Validation Assay to Find Inhibitors of Pin1 (AID 504536; active = well fitted inhibition curve with a large enough effect in the polarisation, with a control signal flat, not every such curve was filed as active; the % refers to the polarisation;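 note: 0% = full Pin1 enzyme wells and -100% = no-enzyme wells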)
Sequence of Peptidyl-prolyl cis-trans isomerase NIMA-interacting 1 (Homo sapiens) (Q13526 whole entry, looked up): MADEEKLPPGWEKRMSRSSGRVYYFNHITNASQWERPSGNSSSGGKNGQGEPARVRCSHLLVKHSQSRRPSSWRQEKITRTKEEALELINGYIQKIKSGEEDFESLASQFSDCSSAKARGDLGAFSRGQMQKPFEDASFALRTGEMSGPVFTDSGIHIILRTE
How it was run: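 Fluorescence polarization competition: compounds (titration) displace HiFluor-488-labeled Pin1-1b peptide from Pin1 (0.3 uM final) in pH 7.5 HEPES buffer with DTT, 10 min at room temperature; %Activity normalized to no-enzyme wells, curves fitted.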

[5] = molecular target: Phosphoglycerate kinase, glycosomal (Trypanosoma brucei brucei) (UniProt P07378); assay: qHTS Validation Assay to Find Inhibitors of Phosphoglycerate Kinase (AID 504547);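 note: control wells lack PGK and mark full inhibition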
Sequence of Phosphoglycerate kinase, glycosomal (Trypanosoma brucei brucei) (P07378 whole entry, looked up): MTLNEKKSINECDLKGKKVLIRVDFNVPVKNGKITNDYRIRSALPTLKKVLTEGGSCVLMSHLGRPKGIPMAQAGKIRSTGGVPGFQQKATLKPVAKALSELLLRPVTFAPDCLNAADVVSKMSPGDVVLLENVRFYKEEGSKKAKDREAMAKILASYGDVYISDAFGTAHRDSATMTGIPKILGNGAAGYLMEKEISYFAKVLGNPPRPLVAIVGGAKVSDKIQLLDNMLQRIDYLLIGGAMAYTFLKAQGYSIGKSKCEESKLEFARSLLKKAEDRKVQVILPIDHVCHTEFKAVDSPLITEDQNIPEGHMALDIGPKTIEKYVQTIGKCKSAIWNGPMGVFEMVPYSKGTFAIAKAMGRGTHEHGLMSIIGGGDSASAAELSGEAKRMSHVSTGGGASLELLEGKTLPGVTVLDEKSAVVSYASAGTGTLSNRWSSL
How it was run: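 In TEA buffer (100mM, pH 7.6) containing 5mM MgCl2 and 0.01% Tween-20, the GAPDH-coupled PGK reaction proceeded for 60 minutes at room temperature before a single luminescence reading using Kinase-Glo Plus.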

[6] = molecular target: phosphoglycerate mutase (Leishmania major) (UniProt Q4Q090); assay: qHTS Validation Assay to Find Inhibitors of Phosphoglycerate Mutase (AID 504548); settings: Potency: inhibition qHTS;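 note: end-point luminescence from Kinase-GloPlus after the PGAM reaction; series mostly up to about 58 µM; % is set by controls: 0 for no effect and ±100 for the full control effect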
Sequence of phosphoglycerate mutase (Leishmania major) (Q4Q090 1-553): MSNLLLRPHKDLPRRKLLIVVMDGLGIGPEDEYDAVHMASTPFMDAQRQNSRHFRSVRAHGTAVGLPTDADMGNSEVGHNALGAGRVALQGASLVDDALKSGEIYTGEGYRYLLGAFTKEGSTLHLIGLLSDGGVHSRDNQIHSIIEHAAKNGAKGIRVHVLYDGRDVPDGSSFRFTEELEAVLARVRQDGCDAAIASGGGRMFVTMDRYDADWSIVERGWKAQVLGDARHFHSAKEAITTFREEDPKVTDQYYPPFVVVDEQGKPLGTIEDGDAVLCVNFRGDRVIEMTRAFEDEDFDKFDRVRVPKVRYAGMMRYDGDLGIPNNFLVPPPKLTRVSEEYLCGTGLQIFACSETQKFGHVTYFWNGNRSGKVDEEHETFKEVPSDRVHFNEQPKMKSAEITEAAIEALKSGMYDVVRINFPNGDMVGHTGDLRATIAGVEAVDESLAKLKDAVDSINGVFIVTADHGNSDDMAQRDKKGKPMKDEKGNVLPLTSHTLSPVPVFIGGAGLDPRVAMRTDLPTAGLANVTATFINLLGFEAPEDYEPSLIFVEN
How it was run: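 Inhibition of L. major PGAM was assessed by Kinase-GloPlus luminescence following a 45-minute room-temperature reaction with enzyme at 1.25nM final.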

[7] = Nrf2 qHTS screen for inhibitors: Validation (AID 493153; active = well fitted inhibition curve with a large enough effect in the main read-out, with a control signal flat, not every such curve was filed as active); settings: Potency: luciferase luminescence; viability change: measured here: cytotoxicity max response
How it was run: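 Concentration-response on A549 ARE_Fluc reporter cells exposed 18-24 h at 37 C, 5% CO2. Cytotoxicity read first by CellTiter-Fluor fluorescence (Ex 405/Em 525), then Nrf2 inhibition by BugLite luminescence after 15 min.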

[8] = molecular target: Ubiquitin carboxyl-terminal hydrolase 1 (Homo sapiens) (UniProt O94782); assay: Inhibitors of USP1/UAF1: Pilot qHTS (AID 504865); note: nearly all actives have a fitted effect of over 35% in size; note: potency is the fitted concentration of half-maximal effect
Sequence of Ubiquitin carboxyl-terminal hydrolase 1 (Homo sapiens) (O94782 whole entry, looked up): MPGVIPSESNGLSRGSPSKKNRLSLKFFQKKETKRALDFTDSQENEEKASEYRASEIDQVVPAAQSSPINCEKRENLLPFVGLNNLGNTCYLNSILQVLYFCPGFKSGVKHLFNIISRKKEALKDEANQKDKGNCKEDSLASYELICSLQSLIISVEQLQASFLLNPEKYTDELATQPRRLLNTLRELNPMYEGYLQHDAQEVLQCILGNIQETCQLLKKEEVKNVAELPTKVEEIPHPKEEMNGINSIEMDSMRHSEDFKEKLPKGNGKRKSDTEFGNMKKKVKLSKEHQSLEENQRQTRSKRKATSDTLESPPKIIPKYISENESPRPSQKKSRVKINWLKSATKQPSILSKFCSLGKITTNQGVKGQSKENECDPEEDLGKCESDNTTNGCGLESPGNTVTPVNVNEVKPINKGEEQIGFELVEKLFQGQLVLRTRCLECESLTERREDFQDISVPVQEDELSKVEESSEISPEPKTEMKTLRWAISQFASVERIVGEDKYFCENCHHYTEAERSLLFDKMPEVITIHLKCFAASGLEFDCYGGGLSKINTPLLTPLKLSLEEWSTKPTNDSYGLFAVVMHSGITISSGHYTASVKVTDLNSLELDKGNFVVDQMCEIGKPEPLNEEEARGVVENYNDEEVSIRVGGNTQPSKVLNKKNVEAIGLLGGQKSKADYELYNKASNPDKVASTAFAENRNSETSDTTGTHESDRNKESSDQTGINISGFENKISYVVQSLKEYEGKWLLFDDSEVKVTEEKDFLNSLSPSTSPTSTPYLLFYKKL
How it was run: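 1nM USP1/UAF1 + cpd, 15 min RT; start w/ Ub-Rho 150nM final; kinetic FL 480/540 nm, 6 reads q60 s. Buffer 50mM HEPES pH 7.8, 0.5mM EDTA, 1mM TCEP, 0.01% Tween-20, 0.1 mg/ml BSA.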

[9] = qHTS for Inhibitors of ATXN expression: Validation of Cytotoxic Assay (AID 588349); note: potency is the fitted concentration of half-maximal effect
How it was run: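 Cytotoxicity counter-screen: ATP-based luminescent viability (CellTiter Glo) after 72 hr exposure of HEK293 cells to a compound titration at 37 degrees C.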

[10] = qHTS for Inhibitors of ATXN expression: Validation (AID 588378); note: nearly all actives have a fitted effect of over 75% in size; note: potency is the fitted concentration of half-maximal effect
How it was run: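 Cells: HEK293-ATXN2-FFLuc, phenol-red free DMEM, 2 h attachment. Compound pin-transfer, 24 h, 37 degrees C, 5% CO2. CellTiter-Fluor 30 min, Ex405/Em525; Bright-Glo 5 min, luminescence 2 s exposure.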

[11] = molecular target: DNA dC->dU-editing enzyme APOBEC-3G (Homo sapiens) (UniProt Q9HC16); assay: qHTS for inhibitors of Vif-A3G interactions: Validation (AID 588379); note: 0% is about no effect
Sequence of DNA dC->dU-editing enzyme APOBEC-3G (Homo sapiens) (Q9HC16 whole entry, looked up): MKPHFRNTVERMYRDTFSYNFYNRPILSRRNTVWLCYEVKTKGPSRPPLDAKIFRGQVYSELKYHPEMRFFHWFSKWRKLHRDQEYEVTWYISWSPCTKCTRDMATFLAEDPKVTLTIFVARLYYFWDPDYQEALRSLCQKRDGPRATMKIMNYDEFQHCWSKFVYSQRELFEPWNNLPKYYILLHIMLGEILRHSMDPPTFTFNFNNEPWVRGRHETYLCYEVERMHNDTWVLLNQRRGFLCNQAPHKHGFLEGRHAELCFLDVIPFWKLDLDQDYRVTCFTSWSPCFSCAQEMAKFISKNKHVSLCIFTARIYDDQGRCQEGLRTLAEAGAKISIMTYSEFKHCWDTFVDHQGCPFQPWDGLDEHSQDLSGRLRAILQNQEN
How it was run: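 Yellow fluorescence (Ex 488, Em 500-530) of Vif-coexpressing HeLa A3G-eYFP cells, scanned by Acumen cytometer, reports blocked A3G degradation. Cells plated at 700/well overnight at 37 deg C before compound addition, then a further overnight compound incubation at 37 deg C.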

[12] = molecular target: Estrogen receptor (Homo sapiens) (UniProt P03372); assay: qHTS assay for small molecule agonists of estrogen receptor alpha signaling (AID 588514; calls by dose curve;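 note: 0% = vehicle only and 100% = reference agonist; nearly all actives have a fitted effect of over 70% in size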)
Sequence of Estrogen receptor (Homo sapiens) (P03372 whole entry, looked up): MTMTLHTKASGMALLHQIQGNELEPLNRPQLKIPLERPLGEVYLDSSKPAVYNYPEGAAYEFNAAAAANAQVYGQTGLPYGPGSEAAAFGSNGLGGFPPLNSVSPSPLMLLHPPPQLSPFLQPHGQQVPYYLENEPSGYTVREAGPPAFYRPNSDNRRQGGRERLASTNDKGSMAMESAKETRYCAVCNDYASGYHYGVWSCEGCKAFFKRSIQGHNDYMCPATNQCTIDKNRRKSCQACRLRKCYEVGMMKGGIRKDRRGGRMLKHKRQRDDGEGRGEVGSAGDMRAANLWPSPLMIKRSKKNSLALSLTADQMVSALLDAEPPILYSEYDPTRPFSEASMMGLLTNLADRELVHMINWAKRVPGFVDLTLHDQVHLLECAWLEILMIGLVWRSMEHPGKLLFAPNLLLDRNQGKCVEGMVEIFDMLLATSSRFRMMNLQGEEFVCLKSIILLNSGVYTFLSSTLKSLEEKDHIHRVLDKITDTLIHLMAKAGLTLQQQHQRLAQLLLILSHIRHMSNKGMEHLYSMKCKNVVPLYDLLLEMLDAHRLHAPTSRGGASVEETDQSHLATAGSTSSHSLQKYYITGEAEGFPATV
How it was run: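 EC50 and efficacy came from Hill fits of beta-lactamase reporter signal (CCF4 dye, 2 h at room temperature) scaled between DMSO and 20 nM 17-beta-estradiol. Agonist mode: HEK293 ER-alpha-UAS-bla cells in charcoal/dextran-stripped serum medium, 18 h compound exposure at 37 C.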

[13] = molecular target: Bile acid receptor (Homo sapiens) (UniProt Q96RI1); assay: qHTS assay for small molecule antagonists of farnesoid X receptor signaling (AID 588526; calls by dose curve; note: % is set by controls: 0 for no effect and ±100 for the full control effect)
Sequence of Bile acid receptor (Homo sapiens) (Q96RI1 whole entry, looked up): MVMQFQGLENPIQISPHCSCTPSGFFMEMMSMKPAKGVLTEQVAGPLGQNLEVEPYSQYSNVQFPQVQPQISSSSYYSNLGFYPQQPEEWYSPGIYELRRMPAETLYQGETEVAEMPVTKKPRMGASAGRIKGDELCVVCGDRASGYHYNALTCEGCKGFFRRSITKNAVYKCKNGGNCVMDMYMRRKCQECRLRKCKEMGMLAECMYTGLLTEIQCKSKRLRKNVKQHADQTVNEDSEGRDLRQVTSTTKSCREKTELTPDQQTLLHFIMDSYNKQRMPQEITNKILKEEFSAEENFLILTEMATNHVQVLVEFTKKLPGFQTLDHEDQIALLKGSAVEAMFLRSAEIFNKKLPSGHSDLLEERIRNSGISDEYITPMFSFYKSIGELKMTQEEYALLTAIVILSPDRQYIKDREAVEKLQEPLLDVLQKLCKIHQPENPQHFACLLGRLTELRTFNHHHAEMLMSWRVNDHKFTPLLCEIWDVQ
How it was run: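 Concentration-response titrations were fitted to the Hill equation for half-maximal inhibition and maximal response, with data normalised to 50 uM chenodeoxycholic acid and DMSO control wells. Cells: FXR-UAS-bla HEK293T, dialyzed FBS.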

[14] = molecular target: Glucocorticoid receptor (Homo sapiens) (UniProt P04150); assay: qHTS assay for small molecule agonists of glucocorticoid receptor signaling (AID 588532; active = well fitted curve in the direction sought with a large enough effect in the signal ratio, with a control signal flat; the % refers to the signal ratio;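 note: 100% = dexamethasone at 0.1 µM and 0% = DMSO only wells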); settings: HeLa MMTV-bla, beta-lactamase ratio, agonist, 18 h; stronger effect = higher value; percent of dexamethasone control, DMSO zero
Sequence of Glucocorticoid receptor (Homo sapiens) (P04150 whole entry, looked up): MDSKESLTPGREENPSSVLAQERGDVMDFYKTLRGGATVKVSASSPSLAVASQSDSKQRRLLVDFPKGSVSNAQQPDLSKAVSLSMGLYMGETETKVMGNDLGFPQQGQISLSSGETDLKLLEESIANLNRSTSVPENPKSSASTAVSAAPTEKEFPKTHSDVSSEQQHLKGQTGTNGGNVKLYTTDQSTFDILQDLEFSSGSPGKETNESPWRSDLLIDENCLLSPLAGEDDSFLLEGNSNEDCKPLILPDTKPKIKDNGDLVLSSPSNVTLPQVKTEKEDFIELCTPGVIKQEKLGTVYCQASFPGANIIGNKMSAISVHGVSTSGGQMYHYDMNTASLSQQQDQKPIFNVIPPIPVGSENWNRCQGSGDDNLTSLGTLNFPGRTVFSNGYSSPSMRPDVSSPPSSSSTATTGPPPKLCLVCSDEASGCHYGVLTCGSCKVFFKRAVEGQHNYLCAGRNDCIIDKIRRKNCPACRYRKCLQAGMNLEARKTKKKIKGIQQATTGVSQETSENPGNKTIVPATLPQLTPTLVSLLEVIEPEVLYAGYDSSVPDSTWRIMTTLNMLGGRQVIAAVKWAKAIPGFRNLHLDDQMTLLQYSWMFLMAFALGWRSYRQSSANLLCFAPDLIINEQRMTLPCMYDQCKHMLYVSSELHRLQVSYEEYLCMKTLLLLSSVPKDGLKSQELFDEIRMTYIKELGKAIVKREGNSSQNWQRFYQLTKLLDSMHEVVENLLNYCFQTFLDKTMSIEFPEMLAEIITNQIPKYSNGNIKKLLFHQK
How it was run: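 Titration series, up to 92 uM, applied to GRE-bla HeLa cells for 18 h at 37 C. Detection by CCF4 FRET substrate after 2 h at RT.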

CCCC(=O)NCCc1c2n(c3ccc(OC)cc13)CCCc1ccccc1-2
inactive: outcome [1] | Potency [2] | Potency [3] | Potency [4] | Potency [5] | Potency [6]

CC(C)[C@@H]1CC[C@@H](C)C[C@@H]1P(=O)(c1ccccc1)c1ccccc1
-1.08%: viability change [7]
inactive: Potency [7] | outcome [1] | Potency [4] | Potency [8] | Potency [9]

CN1CC(O)C(O)C(O)C1CO (centres undefined)
2.46%: viability change [7]
inactive: Potency [7] | outcome [1] | Potency [4] | Potency [6] | Potency [8] | Potency [9] | Potency [10]

COc1ccc2c(c1)c(CC(=O)O)c(C)n2Cc1ccc(Cl)cc1
inactive: outcome [1] | Potency [2] | Potency [3] | Potency [4] | Potency [5] | Potency [6] | Potency [8] | Potency [9] | Potency [10]

O=c1[nH]c2ccccc2c2ccccc12
inactive: outcome [1] | Potency [2] | Potency [3] | Potency [4] | Potency [5] | Potency [6] | Potency [8] | Potency [9] | Potency [10]

CC#CCOC(=O)c1c(C)nc2sc3c(c2c1N)CCC(O)C3 (centres undefined)
inactive: outcome [1] | Potency [2] | Potency [3] | Potency [4] | Potency [5] | Potency [6] | Potency [8] | Potency [9] | Potency [10]

c1ccc2c(c1)CCC[C@H]2Nc1nc2ccccc2[nH]1
inactive: Potency [7] | outcome [1] | Potency [4] | Potency [5] | Potency [6] | Potency [9] | Potency [10]
-8.96%: viability change [7]

OC[C@H]1O[C@H](n2cnc3c(N[C@H]4CCC[C@@H]4O)ncnc32)[C@H](O)[C@@H]1O
2.15%: viability change [7]
inactive: Potency [7] | outcome [1] | Potency [4] | Potency [5] | Potency [6] | Potency [8] | Potency [9] | Potency [10]

CCCCCCCC/C=C\CCCCCCCC(=O)NCCc1ccc(O)c(O)c1
active: Potency [9] 31.6 µM | Potency [10] 20 µM
inactive: outcome [1] | Potency [2] | Potency [3] | Potency [4] | Potency [5] | Potency [6]

CSc1nc(N)c2ncn([C@@H]3O[C@H](COP(=O)(O)OP(=O)(O)O)C(O)[C@H]3O)c2n1 (some centres undefined)
inactive: Potency [7] | outcome [1] | Potency [6] | Potency [8] | Potency [9] | Potency [10]
0.858%: viability change [7]

C/C(=C\c1ccc(C(=O)O)cc1)c1ccc2c(c1)C(C)(C)CCC2(C)C
inactive: outcome [1] | Potency [2] | Potency [3] | Potency [5] | Potency [6] | Potency [9] | Potency [10] | Potency [11] | Potency [12] | outcome [13] | activation [14] -4.65%

CCCCOC(=O)NS(=O)(=O)c1sc(CC(C)C)cc1-c1ccc(Cn2c(CC)nc3c(C)cc(C)nc32)cc1
inactive: outcome [1] | Potency [2] | Potency [4] | Potency [5]
active: Potency [8] 56.2 µM

O=C(O)CCC/C=C\C[C@@H]1[C@@H](/C=C/[C@H](O)C2Cc3ccccc3C2)[C@@H](F)C[C@@H]1O
inactive: outcome [1] | Potency [4] | Potency [5] | Potency [6] | Potency [9] | Potency [10]

CN(C)CCCc1cc(C(=O)Nc2ccc(-c3ccncc3)cc2)ccc1O
inactive: outcome [1] | Potency [4] | Potency [5] | Potency [6] | Potency [8] | Potency [9] | Potency [10] | Potency [11]

CCCCCCN(CCCCCC)C(=O)Cc1c(-c2ccc(F)cc2)[nH]c2ccccc12
inactive: outcome [1] | Potency [2] | Potency [4] | Potency [5] | Potency [6] | Potency [9] | Potency [10] | Potency [11]

O=c1[nH]c2cc(Cl)ccc2c(O)c1-c1ccc(Oc2ccccc2)cc1
inactive: outcome [1] | Potency [2] | Potency [3] | Potency [4] | Potency [6] | Potency [8] | Potency [9] | Potency [10]

N#Cc1cc([N+](=O)[O-])c2sc(C(N)=O)[n+]([O-])c2c1
inactive: outcome [1] | Potency [4] | Potency [5] | Potency [9] | Potency [10]

N#CC(=C(\N)Sc1ccccc1N)/C(C#N)=C(/N)Sc1ccccc1N
inactive: outcome [1] | Potency [2] | Potency [4] | Potency [5] | Potency [6] | Potency [8] | Potency [9]

CNCCc1cnc(CCC(c2ccccc2)c2ccccc2)[nH]1
inactive: outcome [1] | Potency [4] | Potency [5] | Potency [6] | Potency [8]

Nc1ccc2c3c(cccc13)C(=O)NC2=O
inactive: outcome [1] | Potency [2] | Potency [3] | Potency [5] | Potency [6] | Potency [9] | Potency [10]

CN1CCC2(CCN3CCc4c(oc5ccccc45)C3C2)N(C)C1=O (centres undefined)
inactive: outcome [1] | Potency [2] | Potency [4] | Potency [5] | Potency [6] | Potency [8] | Potency [9] | Potency [10]

CN(C)S(=O)(=O)c1ccc2c(c1)/C(=C/c1cc3c([nH]1)CCCC3)C(=O)N2
inactive: outcome [1] | Potency [2] | Potency [5] | Potency [6] | Potency [9] | Potency [10]
active: Potency [8] 25.1 µM
